# Screening data: PubChem BioAssay, several laboratories
# Only some compounds are listed: those with a hit (about 3.5% of all), similar ones and a draw of the others.
# SARS 3CLpro inh = SARS-CoV 3CLpro protease inhibition | P0C6X7 | recombinant SARS-CoV 3CLpro, quenched FRET peptide cleavage | inhibition, % at 6 µM | 290,000 tested, 0.14% active; in the data active means inhibition above about 12%
# BoNT F protease = inhibitors of Botulinum neurotoxin F light chain protease | AID 588497 | inhibition, % at 10 µM | 360,000 tested, 0.22% active | Multiplex microsphere protease cleavage assay, flow cytometry; in the data active means inhibition above about 35%, passing the limit was not always enough; inconclusive means no clear call, values can overlap the other calls; further: plate controls were buffer without enzyme for full effect and enzyme alone for no effect
# Anthrax LF inh2 = anthrax lethal factor protease inhibition; P15917; multiplex microsphere protease cleavage assay, LF; inhibition, % at 10 µM; 360,000 tested, 0.12% active; AID 588501; further: plate controls were buffer without enzyme for full effect and enzyme alone for no effect
# Target sequence (P15917 whole entry, looked up): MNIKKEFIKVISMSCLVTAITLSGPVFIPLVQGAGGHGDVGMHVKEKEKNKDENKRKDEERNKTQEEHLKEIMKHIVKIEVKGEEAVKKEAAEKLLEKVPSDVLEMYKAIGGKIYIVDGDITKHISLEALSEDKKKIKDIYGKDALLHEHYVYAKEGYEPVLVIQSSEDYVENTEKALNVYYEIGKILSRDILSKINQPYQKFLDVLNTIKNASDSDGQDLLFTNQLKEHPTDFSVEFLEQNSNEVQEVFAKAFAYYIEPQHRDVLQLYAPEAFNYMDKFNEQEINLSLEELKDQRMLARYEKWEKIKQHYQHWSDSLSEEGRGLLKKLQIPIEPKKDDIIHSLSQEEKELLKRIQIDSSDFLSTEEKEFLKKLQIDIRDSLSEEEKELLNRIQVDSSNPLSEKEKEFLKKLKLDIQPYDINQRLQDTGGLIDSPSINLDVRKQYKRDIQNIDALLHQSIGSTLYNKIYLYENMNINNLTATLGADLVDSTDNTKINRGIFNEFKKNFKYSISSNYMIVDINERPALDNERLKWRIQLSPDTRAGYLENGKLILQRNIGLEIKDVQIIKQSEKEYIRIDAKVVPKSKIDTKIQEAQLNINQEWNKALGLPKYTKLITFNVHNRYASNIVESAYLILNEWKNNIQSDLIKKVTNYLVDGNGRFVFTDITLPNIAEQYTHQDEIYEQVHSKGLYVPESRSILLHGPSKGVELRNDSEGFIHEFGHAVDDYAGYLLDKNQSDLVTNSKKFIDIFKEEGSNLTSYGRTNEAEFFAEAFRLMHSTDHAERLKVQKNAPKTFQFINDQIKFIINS
# Bead autofluor = counter-screen for toxin protease inhibitors: compound fluorescence. fluorescence intensity (concentration not given with the values). compound autofluorescence counterscreen, microsphere flow cytometry; hits give high values. 360,000 tested, 3.1% active. AID 624483; in the data active means fluorescence intensity above about 16000; inconclusive means no clear call, values can overlap the other calls
# BoNT-A LC inh2 = inhibitors of Botulinum neurotoxin A light chain protease | multiplex microsphere protease substrate cleavage, flow cytometry | inhibition, % at 10 µM | 360,000 tested, 0.17% active; further: plate controls were buffer without enzyme for full effect and enzyme alone for no effect
# The depositor's hits bear a star; ? = inconclusive; · = no result given. Unless noted, no stated cut-off is given here; in the data, active means inhibition above about 30%; inconclusive means no clear call, values can overlap the other calls; inactive means below that.
SMILES,SARS 3CLpro inh,BoNT F protease,Anthrax LF inh2,Bead autofluor,BoNT-A LC inh2
CC(=O)Nc1ccc(-c2ccnc3c2CC(C(=O)NCc2ccc(N4CCN(C)CC4)cc2)O3)cc1 (centres undefined),·,-0.1,-3.1,3918,0.2
C=CCCC(=O)Nc1nc(C)c(-c2csc(Nc3cc(OC)ccc3OC)n2)s1,1.9,-1.0,0.8,3753,-0.1
COc1ccc(S(=O)(=O)NCc2ccc(C(=O)N3CCN(Cc4ccccc4)CC3)cc2)cc1,1.9,-4.3,-2.6,4561,0.5
CCCCNc1nc(-c2ccccc2)nc(-n2ccnc2)n1,-3.6,-1.1,-0.8,4451,0.9
O=C(Nc1cccnc1Cl)c1cccs1,0.3,-25.5,2.4,3682,-2.4
Cn1c(N2CCNCC2)nc2ccccc21,-3.9,-0.1,0.8,19898*,0.5
CCn1nc(NC(=O)c2ccco2)c2cc3ccccc3nc21,-4.3,-2.5,-0.4,16504*,0.1
O=C(CSC(=S)N1CCCCC1)Nc1nc(-c2ccccc2)c(-c2ccccc2)o1,3.0,2.4,-9.8,21247*,1.3
C=CCn1c(SCC(=O)Nc2ccccc2CC)nnc1-c1ccncc1,-0.9,0.4,-6.2,23141*,0.7
Cn1c(=O)cc(OCC(=O)N2CCCc3ccccc32)c2ccccc21,4.6,-6.0,0.8,21145*,-1.8
CCc1nnc(NC(=O)CSc2nnc(C)n2Cc2ccccc2)s1,-0.4,-6.8,-7.6,6940,-1.2
CCN(CC)S(=O)(=O)c1cc(C(=O)Oc2cccc(-c3cnc4ccccc4n3)c2)ccc1OC,-3.5,-3.3,-2.1,2256,0.1
Cc1occc1-c1nnc(SCC(=O)Nc2nc3ccccc3s2)o1,-4.3,0.5,-2.1,19093*,0.9
CN(C)/C=C1\SC(=S)N(c2ccc(F)cc2)C1=O,0.2,·,·,·,·
COc1ccc(C(=O)Nc2ccc3oc(-c4cccc(F)c4)nc3c2)cc1OC,·,4.3,-8.6,4315,-0.2
CC1=CC2OC3CC4OC(=O)C=CC=CC(C(C)O)OCC(O)C5(C)OC5C(=O)OCC2(CC1O)C4(C)C31CO1 (centres undefined),·,-0.3,-5.2,2928,-0.2
CC(C)C(=O)Nc1ccc(C(=O)NNC(=O)NC2CCCCC2)cc1,0.9,11.4,-9.7,17675*,?
COc1ccccc1N1CCN(Cc2ccco2)CC1,-4.4,10.7,-2.6,7355,3.1
Cc1cc(C)c(S(=O)(=O)N2CCN=C2c2ccccc2)cc1C,-0.9,-4.0,-2.4,22172*,-1.0
CCc1nc(Nc2ccc(F)cc2)c2oc3ccccc3c2n1,2.2,2.5,-2.5,3810,-2.6
c1ccc(OCc2nn3c(-c4ccccn4)nnc3s2)cc1,1.6,-0.8,-11.3,9463,0.0
Cc1ccc(-c2ccc(=O)n(CC(=O)Nc3cccc(C(=O)N4CCN(C)CC4)c3)n2)cc1,7.3,2.1,-8.6,19402*,?
Cc1cc(/C=N\NC(=O)CC(=O)NC2CCCCC2)c(C)n1-c1cccc(Cl)c1Cl,4.9,1.5,-2.1,1967,-1.0
CC(=O)Nc1ccc(NS(=O)(=O)C(F)(F)F)cc1,6.5,-0.2,1.2,19728*,?
Cc1cccc(C)c1-n1c(C)cc(/C=N/NC(=O)c2ccncc2)c1C,3.8,1.6,-2.5,22105*,1.9
SMILES,SARS 3CLpro inh,BoNT F protease,Anthrax LF inh2,Bead autofluor,BoNT-A LC inh2
O=C(Nc1scc(-c2ccccc2)c1C(=O)O)c1ccccc1F,5.7,?,19.5,4068,3.3
Clc1cccc(-c2ccc(C=Nc3ccc(N4CCOCC4)cc3)o2)c1Cl,0.8,-4.7,-9.9,4463,-0.4
Cc1ccc(C(=O)/C=C/c2ccc(-c3ccccc3[N+](=O)[O-])o2)cc1,4.2,-6.8,7.5,7716,13.1
Cc1ccc(CNc2ccc3c(c2)ncn3C)cc1,4.2,-20.9,-3.4,6800,-1.9
CCCCC(C(=O)NCCC(C)C)N(CCCN1CCOCC1)C(=O)c1snc(C(N)=O)c1N (centres undefined),-3.3,-0.2,1.2,20769*,0.1
COc1ccc(CCNC(=O)CCCN2C(=O)c3ccccc3C2=O)cc1OC,3.5,-2.9,-3.0,12573,-0.3
COC(=O)CSc1nc(C)c(C(C)=O)cc1C#N,-2.2,3.9,-0.1,20891*,?
O=C(CCCn1c(=S)[nH]c2ccsc2c1=O)NCc1ccco1,4.1,1.6,-4.5,19127*,1.3
CC(C)CCNC(=O)C(c1ccco1)N(Cc1ccccc1)C(=O)c1snc(C(N)=O)c1N (centres undefined),0.1,1.8,-3.0,22391*,2.2
CCOc1ccc(C(=O)CCC(=O)NCC(=O)OCc2ccccc2)cc1OCC,0.0,5.9,-2.0,4417,0.9
CCOc1ccc(S(=O)(=O)NCCC(=O)Nc2ncccc2C)cc1,0.8,3.6,8.4,6200,-0.1
Cc1ccc(-c2nc3cc(C)c(Br)c(C)n3c2Cc2ccsc2)cc1,·,-3.8,0.6,6312,0.8
CC(C)Cn1c(SCC(=O)c2ccc(Cl)s2)nnc1-c1ccco1,-3.1,1.0,-2.5,22317*,0.8
CC/C(C)=C1\SC(N2CCOCC2)=NC1=O,0.0,-3.0,1.1,2793,0.1
COc1ccc(CCNS(=O)(=O)c2cccc(C)c2)cc1OC,0.6,-4.1,-1.6,20544*,-1.7
O=C(O)c1[nH]c2ccccc2c1CC(=O)N1CCOCC1,2.5,0.9,2.0,19170*,2.3
CCC1S/C(=N/N=C/c2ccco2)N(Cc2ccccc2C)C1=O (centres undefined),2.9,?,40.7*,3284,?
Cc1ccc(S(=O)(=O)N2CCCCC2)cc1C(=O)NCCC1=CCCCC1,·,?,2.1,4532,1.1
O=C(NCc1ccccc1Cl)c1ccc(Cn2cc(C(F)(F)F)ccc2=O)cc1,-2.1,-5.7,-0.6,17060*,-2.9
CCCc1cc(=O)[nH]c(SCC(=O)Nc2ccc(OCc3ccccc3)cc2)n1,·,3.0,1.9,8974,-0.4
C=CCN(c1ccc(C(=O)NCCc2ccccc2)cc1)S(C)(=O)=O,-1.4,-0.2,1.2,16236*,1.4
COC(=O)c1cc(S(=O)(=O)NCC2CCN(Cc3cccc(F)c3)CC2)c[nH]1,4.9,7.8,0.0,4088,1.0
Cc1cc(C(=O)NC(C)C2CCCO2)cs1 (centres undefined),7.0,-2.7,-1.4,16328*,?
CCCNCCC(c1ccco1)c1ccccc1OC (centres undefined),5.3,-6.4,-7.7,16663*,-1.9
Nc1nnc(SCC(=O)N2CCN(c3ccccc3)CC2)n1-c1ccccc1,-4.0,-6.0,-0.4,3211,-0.2
CNC(=O)/C=C/c1cccc(C(F)(F)F)c1,1.0,39.8*,1.5,2221,4.0
COc1cccc(C(=O)NCc2nnc(SCC(=O)Nc3nccs3)n2-c2cccc(C)c2)c1,-2.1,-5.8,0.8,16987*,-2.5
CC1=C(C(=O)OC(C)C)C(c2cccs2)NC(=S)N1 (centres undefined),2.9,0.4,1.6,2061,0.2
CCOc1ccccc1-n1c(COc2ccc(C)cc2)nnc1SCC(N)=O,-5.5,0.5,-2.2,22748*,0.8
COc1cccc(N=Cc2c(O)n(-c3cccc(C)n3)c(=O)c3ccccc23)c1,-2.3,6.4,1.5,9699,-0.2
